Experimental findings from PubChem BioAssay (EPA / NIEHS) are described below.

Assay [1] in a line: BSK_3C_VCAM1: BioMAP Diversity Plus: 3C Assay for Vascular cell adhesion molecule 1 (VCAM1) Biomarker Activity (AID 2282999). As to conditions: BioMAP 3C HUVEC, VCAM1 ELISA, cytokine-stimulated; actives raise or lower the signal. In a few lines: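 Endothelial cells from human umbilical vein are treated with test chemical. At 24 h, VCAM-1 is measured by ELISA, and responses in either direction are fitted relative to DMSO.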

The nature of assay [2]: BSK_3C_Proliferation: Cell Proliferation Assessment in the BioMAP Diversity Plus: 3C Assay (AID 2283006). As to conditions: primary human endothelial cells (HUVEC). The essentials:
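Proliferation of human vascular endothelial primary cells after 48 h dosing, quantified as SRB-stained protein at 560 nm relative to DMSO.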

The nature of assay [3]: BSK_3C_Vis: BioMAP Diversity Plus: 3C Assay for Morphology Visualization (AID 2283025).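 Further: fitted both ways so gain or loss versus DMSO counts.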 As to conditions: primary human endothelial cells (HUVEC). The essentials:
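Endothelial cells from human umbilical vein were treated with test chemicals for 24 h and inspected by light microscopy for changes in cell conformation.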

Assay [4] in a line: BSK_BE3C_SRB: Viability Assessment in the BioMAP Diversity Plus: BE3C Assay (AID 2283028). As to conditions: primary human bronchial epithelial cells. In a few lines:
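SRB total-protein staining (0.1%, after TCA fixation) of chemically dosed human bronchial epithelial primary cells at 24 h; DMSO serves as the negative control for bidirectional curve fitting.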

Read-out in assay [5]: Thrombomodulin, THBD (gene 7056)
The assay can be described thus: BSK_3C_Thrombomodulin: BioMAP Diversity Plus: 3C Assay for Thrombomodulin Biomarker Activity (AID 2283029). As to conditions: primary human endothelial cells (HUVEC); actives raise or lower the signal. In a few lines: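 Thrombomodulin ELISA, human primary HUVEC, 24 h post-dose; data fitted in both directions relative to DMSO.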

Read-out in assay [6]: Vascular cell adhesion molecule 1 (VCAM1), VCAM1 (gene 7412)
The assay can be described thus: BSK_4H_VCAM1: BioMAP Diversity Plus: 4H Assay for Vascular cell adhesion molecule 1 (VCAM1) Biomarker Activity (AID 2283033).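 On outcome: cell-surface VCAM-1 protein measured by ELISA.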 As to conditions: primary human endothelial cells (HUVEC); actives raise or lower the signal. In a few lines: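 Endpoint derived from bidirectional fitting against DMSO controls of VCAM-1 ELISA signal in umbilical vein endothelial cells sampled at 24 h following treatment.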

Read-out in assay [7]: Interferon-gamma inducible Protein 10 (IP10), CXCL10 (gene 3627)
The assay can be described thus: BSK_BE3C_IP10: BioMAP Diversity Plus: BE3C Assay for Interferon-gamma inducible Protein 10 (IP10) Biomarker Activity (AID 2283034). As to conditions: primary human bronchial epithelial cells; actives raise or lower the signal. The essentials: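 Using primary human bronchial epithelial cultures, the assay captures IP-10 by ELISA one day (24 h) after exposure. Parallel SRB staining of total protein flags overt cytotoxicity. Fits run bidirectionally relative to DMSO.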

Read-out in assay [8]: Urokinase-type plasminogen activator receptor (uPAR), PLAUR (gene 5329)
Put plainly: BSK_BE3C_uPAR: BioMAP Diversity Plus: BE3C Assay for Urokinase-type plasminogen activator receptor (uPAR) Biomarker Activity (AID 2283039).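 Further: uPAR protein level measured by ELISA on the cells; cells exposed to compound for one day before measurement.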 As to conditions: primary human bronchial epithelial cells; actives raise or lower the signal. The essentials:
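A uPAR ELISA serves as the readout, taken 24 h after treating primary human bronchial epithelial cells. Responses in either direction are fitted against DMSO, which defines baseline activity.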

Read-out in assay [9]: Interleukin-6 (IL6), IL6 (gene 3569)
The assay can be described thus: BSK_CASM3C_IL6: BioMAP Diversity Plus: CASM3C Assay for Interleukin-6 (IL6) Biomarker Activity for (AID 2283040). As to conditions: primary human coronary artery smooth muscle cells; actives raise or lower the signal.

Read-out in assay [10]: E-selectin (Homo sapiens) (UniProt P16581)
Put plainly: BSK_LPS_Eselectin: BioMAP Diversity Plus: LPS Assay for Eselectin Biomarker Activity (AID 2283077). As to conditions: primary human HUVEC with PBMC; actives raise or lower the signal. In a few lines:
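Dose chemical onto LPS-driven HUVEC/PBMC co-culture; after 24 h, run ELISA for E-selectin; fit up- and down-going responses relative to DMSO control.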

Read-out in assay [11]: Interleukin-8 (IL8), CXCL8 (gene 3576)
Put plainly: BSK_LPS_IL8: BioMAP Diversity Plus: LPS Assay for Interleukin-8 (IL8) Biomarker Activity (AID 2283078). As to conditions: primary human HUVEC with PBMC; actives raise or lower the signal. The essentials: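 In this LPS system, chemical-treated human umbilical vein endothelium/PBMC co-cultures were harvested at 24 h for IL-8 ELISA.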

Read-out in assay [12]: Interleukin-1 alpha (IL1a), IL1A (gene 3552)
Put plainly: BSK_LPS_IL1a: BioMAP Diversity Plus: LPS Assay for Interleukin-1 alpha (IL1a) Biomarker Activity (AID 2283080). As to conditions: primary human HUVEC with PBMC; actives raise or lower the signal. In a few lines: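 Primary human HUVEC and PBMC co-culture stimulated with LPS is dosed and harvested at 24 h. Both increases and decreases in ELISA-measured IL-1a are scored relative to DMSO.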

A short description of assay [13]: BSK_LPS_PGE2: BioMAP Diversity Plus: LPS Assay for Prostaglandin E2 (PGE2) Biomarker Activity (AID 2283082).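 On AC50: secreted prostaglandin E2 measured by ELISA in LPS-stimulated co-culture.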 As to conditions: primary human HUVEC with PBMC; actives raise or lower the signal. In a few lines:
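Endpoint derived from bidirectional curve fitting versus DMSO of ELISA-measured PGE2 in LPS-stimulated human primary vascular co-culture (HUVEC with PBMC) harvested at 24 h.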

Read-out in assay [14]: Tumor necrosis factor (Homo sapiens) (UniProt P01375)
The assay can be described thus: BSK_LPS_TNFa: BioMAP Diversity Plus: LPS Assay for Tumour Necrosis Factor alpha (TNFa) Biomarker Activity (AID 2283085). As to conditions: primary human HUVEC with PBMC; actives raise or lower the signal. The essentials: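 Primary human vascular co-culture of HUVEC and PBMC; TNFa ELISA 24 h after treatment, analysed as increase or decrease relative to DMSO control.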

Read-out in a further assay: CD38, CD38 (gene 952)
Put plainly: BSK_SAg_CD38: BioMAP Diversity Plus: SAg Assay for CD38 Biomarker Activity (AID 2283087). As to conditions: primary human HUVEC with PBMC; actives raise or lower the signal. The essentials: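 Fluorescence ELISA of cell-surface CD38 served as the read-out, with either increase or decrease fitted against DMSO controls. Cells were a human umbilical vein endothelium plus PBMC co-culture under SEB/TSST-1 stimulation, measured 24 h after dosing.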

Read-out in the next assay: CD69, CD69 (gene 969)
Put plainly: BSK_SAg_CD69: BioMAP Diversity Plus: SAg Assay for CD69 Biomarker Activity (AID 2283089).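 On AC50: cell surface CD69 protein quantified by ELISA with fluorescence detection.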 As to conditions: primary human HUVEC with PBMC; actives raise or lower the signal. The essentials: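 HUVEC co-cultured with PBMC were dosed with chemical, and CD69 was measured by ELISA with fluorescence read-out 24 h later. Bidirectional curve fitting used DMSO as negative control and activity baseline.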

Read-out in assay [15]: Monocyte Chemoattractant Protein-1 (MCP1), CCL2 (gene 6347)
Put plainly: BSK_SAg_MCP1: BioMAP Diversity Plus: SAg Assay for Monocyte Chemoattractant Protein-1 (MCP1) Biomarker Activity (AID 2283090). As to conditions: primary human HUVEC with PBMC; actives raise or lower the signal. In a few lines: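 MCP-1 levels in the endothelial–PBMC SAg co-culture were quantified by ELISA at 24 h post-dosing; both increases and decreases versus DMSO scored. Cytotoxicity monitored by SRB total protein in parallel cultures.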

Read-out in assay [16]: Monokine induced gamma interferon (MIG), CXCL9 (gene 4283)
Put plainly: BSK_SAg_MIG: BioMAP Diversity Plus: SAg Assay for Monokine induced gamma interferon (MIG) Biomarker Activity (AID 2283092). As to conditions: primary human HUVEC with PBMC; actives raise or lower the signal. In a few lines: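 HUVEC plus human PBMC co-culture, chemicals dosed and MIG (CXCL9) quantified by ELISA at 24 h. Bidirectional curve fitting against DMSO as negative control and baseline, so both gain and loss of signal count as activity.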

A short description of assay [17]: BSK_SAg_PBMCCytotoxicity: PBMC Cytotoxicity Assessment in the BioMAP Diversity Plus: SAg Assay (AID 2283093).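 Further: PBMC viability measured as Alamar Blue reduction fluorescence at 546/580 nm; fitted both ways against DMSO so a hit may be loss or gain of signal.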 As to conditions: primary human HUVEC with PBMC. In a few lines:
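Compound added to 75,000 PBMC/well for 1 h; SEB and TSST-1 then added at 20 ng/mL final each; 90 h incubation; Alamar Blue 6 h; read 546/580 nm ex/em. Activity fitted bidirectionally relative to DMSO baseline.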

Assay [18] in a line: BSK_SAg_Proliferation: Cell Proliferation Assessment in the BioMAP Diversity Plus: SAg Assay (AID 2283095).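 Further: relative cell number as total protein by SRB absorbance in sub-confluent culture.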 As to conditions: primary human HUVEC with PBMC. In a few lines:
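Readout is SRB-stained protein (560 nm) in a primary human HUVEC and PBMC co-culture; sub-confluent cultures are read at 96 h. Activity is fitted bidirectionally using DMSO as baseline.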

Structures are written as SMILES. Values joined by “and” are separate entries in the source; they are usually repeats but may differ in a detail not shown here. Equal values may be shown once. Some compounds were tested as several samples or in several runs, with calls that do not always agree. Active and inactive are the calls of the source. How the source made its calls: active means hit-call score of the fitted dose curve at least 0.9, where 1 is the maximum; inactive means score below 0.9.

As a reminder, the AC50 is the concentration at which the activity in the assay is half-maximal.

Sequence of E-selectin (Homo sapiens) (P16581 whole entry, looked up): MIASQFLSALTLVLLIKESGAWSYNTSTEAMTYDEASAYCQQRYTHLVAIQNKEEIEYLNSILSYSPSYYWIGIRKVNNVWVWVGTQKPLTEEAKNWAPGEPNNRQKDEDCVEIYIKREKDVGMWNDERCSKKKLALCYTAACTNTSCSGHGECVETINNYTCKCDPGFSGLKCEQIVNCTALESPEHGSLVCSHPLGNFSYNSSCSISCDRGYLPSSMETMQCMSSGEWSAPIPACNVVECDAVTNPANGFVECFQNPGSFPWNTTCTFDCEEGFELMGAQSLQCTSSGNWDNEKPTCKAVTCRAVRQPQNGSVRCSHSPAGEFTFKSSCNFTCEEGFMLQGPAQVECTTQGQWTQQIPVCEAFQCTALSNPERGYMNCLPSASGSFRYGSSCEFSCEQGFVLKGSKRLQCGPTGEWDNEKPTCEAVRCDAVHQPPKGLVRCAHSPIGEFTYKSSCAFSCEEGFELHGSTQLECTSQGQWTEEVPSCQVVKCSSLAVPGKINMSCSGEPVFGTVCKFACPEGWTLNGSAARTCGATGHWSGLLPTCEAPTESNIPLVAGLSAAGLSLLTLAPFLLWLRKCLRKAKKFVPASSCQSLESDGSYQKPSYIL
Sequence of Tumor necrosis factor (Homo sapiens) (P01375 whole entry, looked up): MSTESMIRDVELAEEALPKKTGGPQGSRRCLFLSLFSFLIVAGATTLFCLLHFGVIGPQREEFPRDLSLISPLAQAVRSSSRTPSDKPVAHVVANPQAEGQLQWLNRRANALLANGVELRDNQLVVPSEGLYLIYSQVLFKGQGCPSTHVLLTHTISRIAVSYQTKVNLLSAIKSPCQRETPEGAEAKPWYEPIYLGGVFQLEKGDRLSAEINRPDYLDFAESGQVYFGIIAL

Regarding `CC1(C)[C@H](C(=O)O[C@H](C#N)c2cccc(Oc3ccccc3)c2)[C@@H]1C=C(Br)Br`, the outcome in [1], in [2], in assay [3], in assay [4], in assay [5] and in [6] was inactive. Besides, the result in assay [7], in assay [8], in assay [9], in assay [10], in [11] and in [12] was inactive. For the same compound, the outcome in assay [14] was “inactive”; with CD38, CD38 (gene 952), “inactive”; with CD69, CD69 (gene 969), “inactive”; in assay [15] it was “inactive”; in [16], “inactive”; in [17] it was “inactive”. In addition, the result in assay [18] was inactive. Further, the concentration at half-maximal activity (AC50) is 1.67 µM (active) and 92.9 nM (active) in assay [13]; 2420 nM (active) with CD38, CD38 (gene 952); 2070 nM (active) with CD69, CD69 (gene 969); 3970 nM (active) in assay [18].

On to `O=[N+]([O-])c1ccc(Cl)cc1`, for which the outcome in assay [1], in assay [2], in [3], in assay [4], in [5] and in assay [6] was inactive. In addition, the outcome in assay [7], in assay [8], in assay [9], in assay [10], in [11] and in assay [12] was inactive. For the same compound, the outcome in [13] was “inactive”; in assay [14], “inactive”; with CD38, CD38 (gene 952) it was “inactive”; in the assay with CD69, CD69 (gene 969) it was “inactive”; in [15], “inactive”; in [16], “inactive”. Besides, the result in assay [17] and in [18] was inactive.

`CCc1cc(C)cc(CC)c1-c1c(OC(=O)C(C)(C)C)n2n(c1=O)CCOCC2`: the outcome in assay [1], in assay [2], in assay [3], in assay [4], in [5] and in [7] was inactive. Besides, the outcome in [8], in assay [9], in [10], in [12], in assay [13] and in [14] was inactive. Besides, the outcome in the assay with CD38, CD38 (gene 952) was “inactive”; with CD69, CD69 (gene 969), “inactive”; in assay [15], “inactive”; in assay [16], “inactive”; in assay [17] it was “inactive”; in [18], “inactive”. Further, the AC50 in assay [6] is 9410 nM (active); in assay [11], 16 nM (active).

Turning to `Oc1cc(Cl)ccc1Cl`, the outcome in assay [1], in [2], in assay [3], in [4], in assay [5] and in [6] was inactive. Besides, the result in [7], in [8], in assay [9], in assay [10], in assay [11] and in assay [12] was inactive. The outcome was “inactive” in assay [13]; “inactive” in assay [14]; “inactive” with CD38, CD38 (gene 952); “inactive” with CD69, CD69 (gene 969); “inactive” in assay [15]; “inactive” in assay [16]. Further, the result in [17] and in assay [18] was inactive.

For `COc1ccc(CO)cc1`, the result in assay [1], in [2], in [4], in assay [5], in [6] and in assay [7] was inactive. Besides, the result in [8], in [9], in assay [10], in assay [11], in assay [12] and in assay [13] was inactive. The outcome in [14] was “inactive”; with CD38, CD38 (gene 952), “inactive”; with CD69, CD69 (gene 969), “inactive”; in assay [15], “inactive”; in assay [16], “inactive”; in [17] it was “inactive”. The result in assay [18] was inactive.
